# Compound activity (PubChem)
# UBC9 SUMO inh: SUMOylation inhibition; P63279; HTRF SUMOylation assay, SAE1/SAE2 + UBC9, in vitro; inhibition, % at 35 µM; 290,000 compounds, 0.36% hits; AID 2006; in the data active means inhibition above about 50%, passing the limit was not always enough; inconclusive means no clear call, values can overlap the other calls
# Target sequence (P63279 whole entry, looked up): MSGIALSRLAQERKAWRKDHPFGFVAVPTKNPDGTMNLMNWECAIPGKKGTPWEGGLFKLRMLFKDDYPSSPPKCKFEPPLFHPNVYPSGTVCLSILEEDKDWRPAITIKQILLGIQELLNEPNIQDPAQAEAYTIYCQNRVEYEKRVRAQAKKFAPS
# NR3A LBD binder: modulates the human NR3A ligand-binding domain. NR3A LBD differential scanning fluorimetry, Tm shift; 0% = protein alone, 100% = glycine-bound protein. Tm shift relative to glycine control, % at 25 µM. 340,000 compounds, 2.5% hits;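 active means melting temperature shift of at least 10% of the positive control shift, at one fixed dose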
# sPLA2-III inh: Blocks human group III sPLA2 activity; Q9NZ20; QFRET BODIPY PC-A2 liposome hydrolysis, fluorescence; AID 743126; 370,000 compounds, 0.56% hits; inhibition, % at 12.2 µM;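 active means inhibition above mean plus 3 SD of compounds lying within the high and low control bounds, cut at about 19% in these data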;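 further: 0% = median of test compound wells and 100% = no enzyme DMSO wells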
# UBC13 polyUb: human UBC13 polyubiquitination inhibition | inhibition, % at 20 µM | UBC13 polyubiquitin chain formation, TR-FRET | AID 485273 | 330,000 compounds, 0.47% hits; in the data active means inhibition above about 45%, passing the limit was not always enough; inconclusive means no clear call, values can overlap the other calls
# Target sequence (P61088 whole entry, looked up): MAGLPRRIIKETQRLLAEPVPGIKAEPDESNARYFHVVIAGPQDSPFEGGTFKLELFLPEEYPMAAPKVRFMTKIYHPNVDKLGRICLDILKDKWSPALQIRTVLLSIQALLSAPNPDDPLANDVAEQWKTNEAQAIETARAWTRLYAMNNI
# Casp3 counter: caspase-3 inhibition (UBC13 counter-screen); inhibition, % at 20 µM; shares compounds with UBC13 polyUb; 1,400 compounds, 4% hits; Recombinant caspase-3, Caspase-Glo 3/7 luminescence, 60 min;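 active means mean inhibition across replicates above about 26%, limit read from the data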;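 further: plate controls were DMSO with caspase-3 for no effect and DMSO wells lacking enzyme for full effect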
# Target sequence (P42574 whole entry, looked up): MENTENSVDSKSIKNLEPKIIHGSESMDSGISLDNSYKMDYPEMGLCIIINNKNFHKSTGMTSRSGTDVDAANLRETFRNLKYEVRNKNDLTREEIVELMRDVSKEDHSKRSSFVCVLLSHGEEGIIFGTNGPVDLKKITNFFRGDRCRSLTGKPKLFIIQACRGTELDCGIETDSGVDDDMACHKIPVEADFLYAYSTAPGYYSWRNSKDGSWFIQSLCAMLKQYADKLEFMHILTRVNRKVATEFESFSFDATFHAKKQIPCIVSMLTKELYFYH
# UBC13 conf: human UBC13 polyubiquitin inhibition, confirmed; shares compounds with UBC13 polyUb; AID 488859; 1,400 compounds, 68% hits; inhibition, % at 10 µM; UBC13 polyubiquitination, TR-FRET, biochemical; in the data active means inhibition above about 45%; inconclusive means no clear call, values can overlap the other calls
# An asterisk follows results filed as active; ? = inconclusive; . = no result shown. Compounds with a hit are over-represented: about 3.3% of the library has one in this group of screens.
SMILES,UBC9 SUMO inh,NR3A LBD binder,sPLA2-III inh,UBC13 polyUb,Casp3 counter,UBC13 conf
COc1ccc(-c2noc(CCC(=O)NCCCN3CCC(Cc4ccccc4)CC3)n2)cc1,4,0,-25,90*,-1,106*
S=C(Nc1ccc(Oc2ccccc2)cc1)NC1CCCCC1,-23,5,8,3,.,.
Nc1ccc(C23CC4CC(CC(CO)(C4)C2)C3)cc1,16,1,-5,4,.,.
CO[C@H]([C@H](C)/C=C/N(C)C=O)[C@@H](C)C(=O)CC[C@H](C)[C@H](O)[C@H](C)[C@H]1OC(=O)/C=C/C(C)=C/C[C@H](O)C[C@@H]2C=CC[C@@H](C[C@H](OC)[C@@H](CO)[C@@H](OC)C[C@@H](OC)[C@@H]1C)O2,.,.,-10,.,.,.
CN(C)CCCNC(=O)c1ccc(-c2nc(-c3ccc(Cl)cc3)cs2)cc1,14,-1,-23,54*,2,68*
CC[C@H](C)[C@@H]1NC(=O)c2cc([N+](=O)[O-])cc(F)c2NCCCC[C@@H](C(N)=O)NC(=O)[C@H](CCCCN)NC1=O,9,-3,-8,78*,-1,62*
Cc1ccc(OCCOc2c(Cl)cc(Cl)cc2Cl)c([N+](=O)[O-])n1,.,.,-2,.,.,.
COC(=O)N=Nc1c(O)n(Cc2ccccc2)c2ccccc12,14,0,6,15,.,.
CN1CCN(CC/C=C2/c3ccccc3Sc3ccc(S(=O)(=O)N(C)C)cc32)CC1,9,-2,5,55*,1,26
COc1ccc(CNC(=O)CN(CCC(C)C)S(=O)(=O)c2ccc3c(c2)OCCO3)cc1,-25,154*,-8,8,.,.
O=C(Nc1ccccc1)Nc1cccc(Cl)c1,-10,29*,-30,2,.,.
C#CCOCCOCCOCCNc1nc(N2CCN(C(=O)[C@H](Cc3ccc(O)cc3)n3cc([C@@H](N)CC(C)C)nn3)CC2)nc(N2CCN(C(=O)[C@H](Cc3cc4ccccc4[nH]3)n3cc([C@@H](N)CC(C)C)nn3)CC2)n1,-50,-1,-42,80*,-4,62*
O=C(OCc1ccccc1)[C@H](Cc1ccccc1)NC(=O)[C@@H]1CC=C[C@@H]2CCN(CCc3ccccc3)C(=O)[C@@H]21,.,.,-12,.,.,.
N#C[C@H]1C(O)C(O)c2ccccc2N1C(=O)c1ccccc1 (stereo not given in full),.,0,2,58*,3,9
O=C(Nc1nnc(CSCc2ccc(F)cc2)s1)c1cccc([N+](=O)[O-])c1,15,9,16,-10,.,.
Cc1cccc(NC(=O)CN2C(=O)CCSc3ccccc32)c1C,.,.,-3,.,.,.
Cc1snc(SCc2cccc(Cl)c2)c1C#N,2,20*,-2,10,.,.
O=c1cc(-c2ccccc2)[nH]c2cc(Cl)ccc12,-9,1,7,-8,.,.
FC(F)(F)Oc1ccc(Cn2ccc3ccc(-c4ccc5ccn(Cc6ccc(OC(F)(F)F)cc6)c5c4)cc32)cc1,.,.,-7,.,.,.
O=C(N1CCCC1)n1ncc(-c2ccc(-c3ccccc3)cc2)n1,.,.,-31,.,.,.
COc1ccccc1CC(=O)Nc1ccc(Cl)cc1C(=O)O,19,3,-4,4,.,.
CCN(CC)S(=O)(=O)c1cccc(NC(=O)CC2CCCC2)c1,1,-2,-8,6,.,.
Cn1c(=O)c2c(ncn2Cc2ccc(Cl)cc2)n(C)c1=O,8,0,9,57*,-6,53*
O=C(NC(=S)NCCN1CCOCC1)c1ccccc1Cl,-3,4,5,-6,.,.
CC(=O)OCCCNc1cc(Sc2nc3ccccc3s2)c2nonc2c1[N+](=O)[O-],92*,-29,.,-45,.,.
SMILES,UBC9 SUMO inh,NR3A LBD binder,sPLA2-III inh,UBC13 polyUb,Casp3 counter,UBC13 conf
Cc1cc(C)c2nc(-c3ccccn3)cc(C(=O)n3cccn3)c2c1,12,1,7,45*,-3,20
C#CCOCCOCCOCCNc1nc(N2CCN(C(=O)CCCCCCCCCCNC(=O)[C@@H](CCC(=O)O)n3cc(CCCCCN)nn3)CC2)nc(N2CCN(C(=O)CCCCCCCCCCNC(=O)[C@H](CCCCN)n3cc(C[C@@H](C)CC)nn3)CC2)n1,.,-5,.,120*,-2,124*
Oc1ccccc1-c1nc(N2CCCC2)c2ccccc2n1,42,-3,-1,17,.,.
COC(=O)c1c(NC(=O)c2ccc(OC(C)C)cc2)sc2c1CC(C)(C)NC2(C)C,2,3,-2,84*,-2,60*
C#CCOCCOCCOCCNc1nc(N2CCN(C(=O)C(Cc3ccc(O)cc3)n3cc(C(N)C(C)CC)nn3)CC2)nc(N2CCN(C(=O)C(Cc3ccc(O)cc3)n3cc(C(N)C(C)CC)nn3)CC2)n1 (stereo not given),11,-2,-20,49*,0,23
CCOc1ccccc1-c1nc(C(N)=O)c2[nH]c(=O)n(-c3ccc(F)cc3)c2n1,1,0,0,65*,3,8
Cc1cccc(NC(=O)Nc2nc3ncccn3c2-c2ccccc2)c1,.,.,8,.,.,.
CC(C)CNc1ccc2c(c1)OC[C@@H](CC(C)C)NS2(=O)=O,.,.,-2,.,.,.
Clc1ccc2[nH]c(-c3ccccc3)cc2c1,14,20*,-16,-1,.,.
C[C@H](NC(=O)c1ccccc1Cl)C(=O)OCc1cn2cc(Cl)ccc2n1,.,0,2,106*,6,4
COc1cc(/C=N/Nc2ccc([N+](=O)[O-])cn2)cc(OC)c1O,-9,1,6,-44,.,.
Cc1nc2ccccc2c2oc(C(=O)N3CCN(C4CCCCC4)CC3)cc12,20,0,0,10,.,.
Cn1nc(OC(=O)Nc2cccc(Cl)c2)cc1C(F)(F)F,0,15*,3,-5,.,.
COc1cccc(-c2nc(C(=O)NCCCN3CCOCC3)cc3c2[nH]c2ccccc23)c1,12,-5,-17,37,.,.
NC(=O)c1nsc(C(=O)N(c2cccc(F)c2)C(C(=O)NCC2CCCO2)c2c[nH]c3ccccc23)c1N (stereo not given),-15,-31,-16,79*,0,87*
COc1cccc(-c2c(-c3cc(OC)cc(OC)c3)n(C)c3ccc(-c4ccc(OC)nc4)cc23)c1,.,2,1,46*,3,?
CCC(=O)NC(=S)NNC(=O)c1ccc(OC)cc1,-5,-2,7,81*,-2,86*
CCOc1ccc(-n2c(SCC(=O)Nc3ccc4c(c3)c3ccccc3n4CC)nnc2-c2cccnc2)cc1,.,.,2,.,.,.
COc1cc(-c2nc3ccc(N4CCN(C)CC4)cc3[nH]2)cc(OC)c1OC,?,0,0,45*,-1,37
Cc1cccc(-c2cccc3c4c([nH]c23)[C@@H]2C[C@H](N(C)C(=S)NCCc3ccccc3)[C@H]([C@H](C)O)CN2CC4)c1,.,.,2,.,.,.
CCN(CC)C(=O)CC[C@@H]1CC[C@]2(CCCN(S(C)(=O)=O)C2)O1,.,.,9,.,.,.
